Experimental data taken from PubChem BioAssay AID1159580 (chemical genetic matrix, 2015).
Among all 5,500 compounds or so, about 2,000 (36%) were called active. Another 18% or so got no clear call; they are omitted. No stated cut-off is given here; in the data, active means normalized growth mostly below about 0.91 (no sharp cut-off); inconclusive means no clear call, values can overlap the other calls; inactive means mostly above about 0.92. This is one part of the list.

Test: chemical genetic growth profiling, strain panel (AID 1159580);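 further: tested at 20 µM; growth read once vehicle control cultures reached saturation at 30 °C; 1 = growth at the plate median or of vehicle wells; lower values mean less growth of the strain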
Conditions: S. cerevisiae deletion strains, growth OD

Measured: normalized growth

Cc1ccc(C(O)(c2ccccc2)c2ccccc2)c2ccccc12
inactive: locus YAR019C, strain CDC15, active compounds read low 0.992 | locus YBL105C, strain PKC1, active compounds read low 0.985 | locus YBR135W, strain CKS1, active compounds read low 0.98 | locus YBR136W, strain MEC1, active compounds read low 0.983 | locus YBR160W, strain CDC28, active compounds read low 0.985 | locus YDL017W, strain CDC7, active compounds read low 0.992 | locus YDL028C, strain MPS1, active compounds read low 0.985 | locus YDL101C, strain DUN1, active compounds read low 0.97 | locus YDL108W, strain KIN28, active compounds read low 0.981 | locus YDL132W, strain cdc53, active compounds read low 0.976 | locus YDL214C, strain PRR2, active compounds read low 0.963 | locus YDR052C, strain DBF4, active compounds read low 0.992 | locus YDR054C, strain cdc34, active compounds read low 0.988 | locus YDR226W, strain ADK1, active compounds read low 0.983 | locus YDR477W, strain SNF1, active compounds read low 0.975 | locus YER123W, strain YCK3, active compounds read low 1 | locus YER133W, strain GLC7, active compounds read low 0.998 | locus YFL009W, strain cdc4, active compounds read low 0.982 | locus YFL029C, strain CAK1, active compounds read low 0.993 | locus YFR003C, strain YPI1, active compounds read low 0.988 | locus YFR019W, strain FAB1, active compounds read low 0.952 | locus YFR028C, strain CDC14, active compounds read low 0.979 | locus YGR040W, strain KSS1, active compounds read low 0.947 | locus YGR052W, strain FMP48, active compounds read low 0.982 | locus YGR092W, strain DBF2, active compounds read low 0.907 | locus YHR030C, strain SLT2, active compounds read low 1.02 | locus YHR079C, strain IRE1, active compounds read low 0.996 | locus YHR082C, strain KSP1, active compounds read low 1 | locus YHR205W, strain SCH9, active compounds read low 0.858 | locus YIL147C, strain SLN1, active compounds read low 0.993 | locus YJL095W, strain BCK1, active compounds read low 0.904 | locus YJL128C, strain PBS2, active compounds read low 0.926 | locus YJL157C, strain FAR1, active compounds read low 0.997 | locus YJR016C, strain ILV3, active compounds read low 0.995 | locus YJR066W, strain TOR1 (second series), active compounds read low 0.963 | locus YJR066W, strain TOR1, active compounds read low 1.01 | locus YKL048C, strain ELM1, active compounds read low 0.965 | locus YKL067W, strain YNK1, active compounds read low 0.975 | locus YKL101W, strain HSL1, active compounds read low 0.953 | locus YKL193C, strain SDS22, active compounds read low 0.989 | locus YKL203C, strain TOR2, active compounds read low 1.01 | locus YLR113W, strain HOG1, active compounds read low 0.936 | locus YLR133W, strain CKI1, active compounds read low 0.949 | locus YLR403W, strain SFP1, active compounds read low 0.916 | locus YML070W, strain DAK1, active compounds read low 0.959 | locus YMR001C, strain CDC5, active compounds read low 0.988 | locus YMR205C, strain PFK2 (second series), active compounds read low 0.976 | locus YMR277W, strain FCP1, active compounds read low 0.991 | locus YNL006W, strain LST8, active compounds read low 0.984 | locus YNL020C, strain ARK1, active compounds read low 0.955 | locus YNL161W, strain CBK1, active compounds read low 0.98 | locus YNL183C, strain NPR1, active compounds read low 0.987 | locus YNL207W, strain RIO2, active compounds read low 0.991 | locus YNL222W, strain SSU72, active compounds read low 0.983 | locus YNL307C, strain MCK1 (second series), active compounds read low 0.904 | locus YOL078W, strain AVO1, active compounds read low 0.979 | locus YOL136C, strain PFK27, active compounds read low 0.929 | locus YOR061W, strain CKA2, active compounds read low 0.979 | locus YOR119C, strain RIO1, active compounds read low 1.05 | locus YOR231W, strain MKK1, active compounds read low 0.966 | locus YOR329C, strain SCD5, active compounds read low 0.992 | locus YPL031C, strain PHO85, active compounds read low 0.983 | locus YPL153C, strain RAD53, active compounds read low 1 | locus YPL204W, strain HRR25, active compounds read low 0.956 | locus YPL209C, strain IPL1, active compounds read low 0.983 | locus YPL256C, strain CLN2, active compounds read low 1.04 | locus YPR025C, strain CCL1, active compounds read low 0.99 | locus YPR106W, strain ISR1, active compounds read low 0.97 | locus YPR111W, strain DBF20, active compounds read low 0.953 | strain NNK1, active compounds read low 0.976 | strain TSCII, active compounds read low 0.982
